Compounds with a hit are over-represented: about 3.8% of the library has one in this group of screens.
Cardio protect – modulators protecting cardiomyocytes from myocardial damage. H9c2 cardiomyocytes, H2O2 injury protection, ATPLite, 2 h. protection from H2O2 cell death, % at 20 µM. hit rate 0.63% among 360,000. AID 588492;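 active means compounds giving at least 50% protection of heart cells from peroxide-induced death in the single-dose screen, raw or plate-pattern-corrected value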;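 further: 0% = DMSO wells with peroxide and 100% = DMSO wells without peroxide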
Mot1-301 SUMO – SUMOylation pathway inhibition by Mot1-301 growth rescue. S. cerevisiae Mot1-301 growth rescue, ATP luminescence, 38.5C; percent above DMSO median, 100 means doubled. growth rescue, % at 18.8 µM. hit rate 1% among 320,000. AID 2716;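 active means every valid replicate shows activation above 250% relative to neutral control wells; inactive means the rest, any valid replicate at or below 250%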;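 further: OY570 slx delta 5 strain wells were the positive control but not used for scaling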
Yeast superoxide – lowers age-related superoxide in aged yeast cells; S. cerevisiae aged cells, superoxide DHE fluorescence; active compounds read low; AID 2690; superoxide response (% of plate mean), % at 10 µM; hit rate 0.18% among 330,000;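 active means superoxide response under a set limit, about three screen SD below normal, cut at about 65% in these data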;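 further: yeast aged for seven days with compound at 30 °C before DHE staining; 100% = average MFI of all compound-treated wells on the plate with controls excluded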
FAS TE block – inhibitors of human fatty acid synthase thioesterase domain | recombinant FAS-TE, OMFH fluorogenic substrate, fluorescence endpoint | inhibition, % at 15 µM | hit rate 0.67% among 360,000 | AID 602261;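 active means compounds whose normalised, plate-corrected inhibition of enzyme fluorescence in the single-dose primary screen is 50% or more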;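 further: 0% = DMSO with enzyme and 100% = substrate without enzyme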
Target sequence (P49327 whole entry, looked up, the tested form may be a part): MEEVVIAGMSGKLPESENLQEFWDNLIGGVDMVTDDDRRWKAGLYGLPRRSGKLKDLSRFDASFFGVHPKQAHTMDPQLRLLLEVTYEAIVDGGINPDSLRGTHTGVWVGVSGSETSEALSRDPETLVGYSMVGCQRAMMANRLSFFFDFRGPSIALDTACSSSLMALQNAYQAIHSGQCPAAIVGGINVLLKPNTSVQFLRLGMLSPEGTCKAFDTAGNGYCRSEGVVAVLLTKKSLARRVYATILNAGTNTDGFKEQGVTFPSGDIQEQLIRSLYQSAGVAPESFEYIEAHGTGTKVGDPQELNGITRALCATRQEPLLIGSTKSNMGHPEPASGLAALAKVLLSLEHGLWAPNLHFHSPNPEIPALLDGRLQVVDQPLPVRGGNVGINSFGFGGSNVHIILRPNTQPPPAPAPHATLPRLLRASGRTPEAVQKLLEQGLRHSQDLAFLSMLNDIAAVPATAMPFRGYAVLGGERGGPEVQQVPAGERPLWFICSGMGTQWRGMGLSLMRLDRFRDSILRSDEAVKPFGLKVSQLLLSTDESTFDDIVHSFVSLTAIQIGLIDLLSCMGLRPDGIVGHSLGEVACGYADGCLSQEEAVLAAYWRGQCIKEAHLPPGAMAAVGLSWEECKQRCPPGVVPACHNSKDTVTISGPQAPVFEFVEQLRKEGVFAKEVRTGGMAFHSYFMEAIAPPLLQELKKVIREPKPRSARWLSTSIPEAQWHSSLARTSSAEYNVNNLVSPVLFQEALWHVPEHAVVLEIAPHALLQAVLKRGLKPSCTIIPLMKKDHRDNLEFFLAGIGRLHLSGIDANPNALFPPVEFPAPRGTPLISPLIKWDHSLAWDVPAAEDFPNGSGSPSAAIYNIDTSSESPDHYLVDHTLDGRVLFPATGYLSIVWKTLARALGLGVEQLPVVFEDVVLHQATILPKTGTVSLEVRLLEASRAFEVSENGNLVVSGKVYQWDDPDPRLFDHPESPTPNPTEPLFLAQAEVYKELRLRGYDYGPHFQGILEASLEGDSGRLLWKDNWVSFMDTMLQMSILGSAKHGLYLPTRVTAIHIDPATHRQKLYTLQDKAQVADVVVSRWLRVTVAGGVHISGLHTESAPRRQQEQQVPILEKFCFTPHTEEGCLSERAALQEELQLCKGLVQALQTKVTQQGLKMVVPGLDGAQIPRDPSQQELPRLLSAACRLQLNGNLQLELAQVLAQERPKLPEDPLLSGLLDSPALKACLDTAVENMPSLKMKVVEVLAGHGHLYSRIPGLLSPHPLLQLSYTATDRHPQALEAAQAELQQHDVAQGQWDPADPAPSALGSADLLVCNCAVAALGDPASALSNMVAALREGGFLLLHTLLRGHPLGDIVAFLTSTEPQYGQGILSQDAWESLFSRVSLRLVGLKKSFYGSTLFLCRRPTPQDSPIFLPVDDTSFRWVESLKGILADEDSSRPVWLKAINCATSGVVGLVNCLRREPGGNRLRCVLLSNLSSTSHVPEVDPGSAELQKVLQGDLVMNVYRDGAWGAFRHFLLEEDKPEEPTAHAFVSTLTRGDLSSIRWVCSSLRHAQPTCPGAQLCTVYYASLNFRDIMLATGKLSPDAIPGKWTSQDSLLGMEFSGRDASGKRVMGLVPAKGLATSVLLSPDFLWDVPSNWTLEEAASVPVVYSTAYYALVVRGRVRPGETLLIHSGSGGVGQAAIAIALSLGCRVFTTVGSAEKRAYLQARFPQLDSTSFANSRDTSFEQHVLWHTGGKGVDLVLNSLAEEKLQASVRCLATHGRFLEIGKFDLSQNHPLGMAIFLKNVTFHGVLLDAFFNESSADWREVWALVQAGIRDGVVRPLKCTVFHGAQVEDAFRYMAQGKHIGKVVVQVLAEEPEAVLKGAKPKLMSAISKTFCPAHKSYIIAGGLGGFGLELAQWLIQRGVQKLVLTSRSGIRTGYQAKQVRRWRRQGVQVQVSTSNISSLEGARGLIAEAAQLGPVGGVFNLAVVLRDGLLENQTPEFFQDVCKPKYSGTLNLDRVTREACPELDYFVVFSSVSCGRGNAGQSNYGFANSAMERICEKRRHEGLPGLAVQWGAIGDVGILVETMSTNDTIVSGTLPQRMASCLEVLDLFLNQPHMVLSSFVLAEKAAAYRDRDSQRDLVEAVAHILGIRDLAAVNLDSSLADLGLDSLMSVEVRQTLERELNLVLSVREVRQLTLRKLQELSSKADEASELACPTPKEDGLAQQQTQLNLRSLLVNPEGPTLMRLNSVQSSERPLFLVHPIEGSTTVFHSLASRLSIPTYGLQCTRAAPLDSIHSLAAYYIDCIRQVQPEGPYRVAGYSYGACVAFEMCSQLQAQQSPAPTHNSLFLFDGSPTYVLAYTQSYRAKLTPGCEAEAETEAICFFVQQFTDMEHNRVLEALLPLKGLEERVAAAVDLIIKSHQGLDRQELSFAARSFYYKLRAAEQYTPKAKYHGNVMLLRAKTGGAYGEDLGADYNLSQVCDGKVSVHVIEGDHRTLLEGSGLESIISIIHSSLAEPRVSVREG
MPTP block – inhibitors of mitochondrial permeability transition pore; hit rate 1.4% among 360,000; inhibition, % at 10 µM; isolated mouse mitochondria, Ca2+ swelling absorbance, 30 min; AID 602449;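 active means inhibition of 50% or more, scaled per plate between neutral and stimulator controls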;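 further: 0% = DMSO wells given calcium and 100% = 1 mM EGTA wells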
aDG glyco act – alpha-DG glycosylation activation; Pro5-aDG cells, alpha-DG glycosylation AlphaScreen (IIH6); 0% Pro5, 100% B10-LARGE cell signal; activation, % at 10 µM; hit rate 0.22% among 360,000;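 active means activation of at least 8% versus controls, or a plate z-score of at least 8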;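 further: Pro5 are CHO cells carrying HIG-tagged alpha-DG that lacks glycosylation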
* hit, by the source's call.

For NS(=O)(=O)c1ccc(NC(=S)Nc2ccc(S(=O)(=O)N3CCCC3)cc2)cc1 the results were Cardio protect 1, Mot1-301 SUMO -2, Yeast superoxide 109, FAS TE block -4, MPTP block -1 and aDG glyco act 0.
`Cc1cc2nc(C(C)(C)C)c(Cc3ccccc3)n2c(C)c1Br` gave Cardio protect -8, FAS TE block 21, MPTP block 3 and aDG glyco act 0.
For COc1cc(C(=O)Nc2nc(OC)c(-c3ccccc3)c(OC)n2)cc(OC)c1OC the results were Cardio protect 70*, Mot1-301 SUMO -2, Yeast superoxide 88, FAS TE block 9, MPTP block 0 and aDG glyco act 0.
`CN(C)c1nc(-c2ccccn2)nnc1-c1ccccc1` gave Cardio protect 67*, Mot1-301 SUMO -17, Yeast superoxide 94, FAS TE block -9, MPTP block 1 and aDG glyco act 1.
CC(=O)O[C@@H](Cc1ccc(O)cc1)C(=O)CC(C)C was read as FAS TE block -6, MPTP block 0 and aDG glyco act 1.
For CC(=O)NC(c1ccco1)c1cc(F)c2cccnc2c1O (configuration not stated) the results were Cardio protect 50*, Mot1-301 SUMO -1, Yeast superoxide 80, FAS TE block -1, MPTP block -3 and aDG glyco act 1.
Screening FC(F)C(F)(F)Oc1cccc(Nc2nccn3c(-c4cccc5ccccc45)cnc23)c1 returned Cardio protect -10, FAS TE block 21, MPTP block -1 and aDG glyco act 1.
For COc1cc(-c2nnc(-c3cc(OC)c(OC)c(OC)c3)o2)cc(OC)c1OC the results were Cardio protect 66*, Mot1-301 SUMO 6, Yeast superoxide 95, FAS TE block -6, MPTP block -2 and aDG glyco act 0.
`CCN(C(=O)CSc1ncccn1)c1c(N)n(Cc2ccccc2)c(=O)[nH]c1=O` gave Cardio protect 2, FAS TE block -9, MPTP block -1 and aDG glyco act 0.
Screening CC1CC(C)(C)NC(=S)N1CCC(=O)Nc1ccc2c(c1)OCCO2 (configuration not stated) returned Cardio protect 69*, Mot1-301 SUMO 151, Yeast superoxide 98, FAS TE block 3, MPTP block -1 and aDG glyco act 2.
`OC(c1cc(C(F)(F)F)nc2c(Cl)cc(Cl)cc12)C1CCCCN1` (configuration not stated) gave Cardio protect -10, Mot1-301 SUMO -5, Yeast superoxide 101, FAS TE block -3, MPTP block 2 and aDG glyco act 0.
For Cc1ccc([N+](=O)[O-])cc1N/C=C1\CCCCC1=O the results were Cardio protect -17, Mot1-301 SUMO active, Yeast superoxide 108, FAS TE block 9, MPTP block 0 and aDG glyco act 1.
`COc1ccc(N2C(=O)CSC23C(=O)N2c4c(cccc43)C(C)=CC2(C)C)cc1` (configuration not stated) gave Cardio protect -11, Mot1-301 SUMO -3, Yeast superoxide 107, FAS TE block -38, MPTP block 0 and aDG glyco act 0.
`COc1cc(-c2nnc(-c3cc(-c4ccccc4)nc4ccccc34)o2)cc(OC)c1OC` gave Cardio protect 56*, FAS TE block 11, MPTP block 1 and aDG glyco act 0.
For Cc1ccccc1C(=O)N1CCC(C(=O)N(CC(C)C)c2c(N)n(Cc3ccccc3)c(=O)[nH]c2=O)CC1 the results were Cardio protect -7, Mot1-301 SUMO 336*, Yeast superoxide 97, FAS TE block -1, MPTP block -1 and aDG glyco act 0.
`Cc1ccc(C(C)NC(=O)c2cccs2)cc1` (configuration not stated) gave Cardio protect 1, Mot1-301 SUMO 73, Yeast superoxide 94, FAS TE block 2, MPTP block 3 and aDG glyco act 0.
O=C(COC(=O)C1=COCCO1)Nc1ccc(Br)cc1Br was read as Cardio protect -4, Mot1-301 SUMO 19, Yeast superoxide 102, FAS TE block -5, MPTP block -1 and aDG glyco act 0.
For S=C(NCc1ccncc1)Nc1ccc(Cl)cc1 the results were Cardio protect -4, Mot1-301 SUMO -18, Yeast superoxide 97, FAS TE block -13, MPTP block 3 and aDG glyco act 0.
`Cc1ccccc1NC(=O)COC(=O)c1ccc(S(=O)(=O)N2CCCC2)cc1` gave Cardio protect -1, Mot1-301 SUMO 6, Yeast superoxide 114, FAS TE block -8, MPTP block -2 and aDG glyco act 0.
`COC(=O)c1ccc(NC(=O)c2ccc3c(c2)NC(=O)C2CCCN32)cc1` (configuration not stated) gave Mot1-301 SUMO 1 and Yeast superoxide 155.
Screening COc1cc(C(=O)NCC(=O)N/N=C/c2ccc(-c3cccc([N+](=O)[O-])c3)o2)cc(OC)c1OC returned Cardio protect 66*, Mot1-301 SUMO -14, Yeast superoxide 88, FAS TE block 10, MPTP block 0 and aDG glyco act 0.
`COc1ccc(Cl)cc1NC(=O)C1CC(c2ccccc2Cl)=NO1` (configuration not stated) gave Cardio protect -1, FAS TE block 17, MPTP block -2 and aDG glyco act 0.
For CCOC(=O)C(=NC1CCS(=O)(=O)C1)NNc1ccc(Br)cc1 (configuration not stated) the results were Cardio protect -1, Mot1-301 SUMO 372*, Yeast superoxide 98, FAS TE block 10, MPTP block 4 and aDG glyco act 0.
`COc1ccc(Cn2nnnc2CN2CCCCCC2)cc1` gave Cardio protect 5, Mot1-301 SUMO -7, Yeast superoxide 108, FAS TE block 0, MPTP block 2 and aDG glyco act 0.
For O=C(C1=NOC2(C1)C(=O)Nc1ccccc12)N1CCCCC1 (configuration not stated) the results were FAS TE block -9, MPTP block 0 and aDG glyco act 0.
For CC(NC(=O)c1ccccc1F)c1nnc(SCc2nc3ccccc3c(=O)[nH]2)n1C (configuration not stated) the results were Cardio protect -1, Mot1-301 SUMO 292*, Yeast superoxide 95, FAS TE block -5, MPTP block -1 and aDG glyco act 0.

Screening results: PubChem, several laboratories
